Experimental findings from publication PMC7819943, “Rice protein-binding microarrays: a tool to detect cis-acting elements near promoter regions in rice” are described below.

Whole data set: some 68,000 sequences, median “fluorescence intensity (a.u.)” near 9,100, cut for the highest 2% near 16,000. The entries come from a sample that favours the highest values as a whole.

Sequence of OsWRKY34 (Q0JBA9 entry or part of it): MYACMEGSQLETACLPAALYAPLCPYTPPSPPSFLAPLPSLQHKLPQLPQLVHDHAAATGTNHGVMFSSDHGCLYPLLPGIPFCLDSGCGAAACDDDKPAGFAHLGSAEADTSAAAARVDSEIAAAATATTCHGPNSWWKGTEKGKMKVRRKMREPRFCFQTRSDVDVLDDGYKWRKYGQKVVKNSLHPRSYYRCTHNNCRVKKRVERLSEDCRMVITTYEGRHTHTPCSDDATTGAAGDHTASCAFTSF

The experiment has as its target OsWRKY34 (Oryza sativa, UniProt Q0JBA9 1-250). In words: protein-binding microarray (RPBM); PBS, 2% BSA, 51.3 ng/ul salmon testes DNA, 50 uM zinc acetate, 200 nM TF, 25 C, 1 h; high values mean tight binding. The following applies: protein: recombinant; tags: N-terminal polyhistidine and DsRed monomer fusion (pET32a); label: CyDye5-dUTP incorporated in the synthesized complementary strand; 3' TTTTT single-stranded linker to array surface; dsDNA, one strand shown. The gist of the method:
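Transcription factors, each fused N-terminally to a polyhistidine tag and DsRed, were expressed in E. coli BL21-CodonPlus and purified on Ni–NTA. A custom Agilent array was made double-stranded by primer extension with Cy5-dUTP and blocked with 2% BSA. It was incubated with 200 nM protein in PBS, 2% BSA, salmon testes DNA and 50 µM zinc acetate at 25 °C for 1 h, then washed. The binding signal is per-feature fluorescence intensity (arbitrary units) read on an Axon 4000B scanner.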
For the sequence “ATATTTATTAGTTGGCGTGTATGTAAAACTTGTGTGTTTCCGGAGTCACCTAGTGCAG”, the binding signal is 8400 fluorescence intensity (a.u.).
As for “CCCATTTGCCATGTCAACGCACCGTACTAATTAATCCTTGCGGAGTCACCTAGTGCAG”, the binding signal was 10200 fluorescence intensity (a.u.).
Under “GACTTTATATGTGACTTTTTTTTTAACTTTTTCATAATTTCGGAGTCACCTAGTGCAG” stands 9730 fluorescence intensity (a.u.); under “CGCAGAATCACAGTTTTTCTTCATCTCCGGCAAGGGTAATCGGAGTCACCTAGTGCAG”, 8960 fluorescence intensity (a.u.); under “AACCACCACAAGCCGTTAACCCCGTTGTTTACCTCCTCCTCGGAGTCACCTAGTGCAG”, 8190 fluorescence intensity (a.u.).
Under “AGAATGTTTGCTCAAAGTATGTTTTTGTCATCTGTTTTTCCGGAGTCACCTAGTGCAG” stands 8800 fluorescence intensity (a.u.).
Under “CTACAGCCTCACACCGTCTCTCCTGCACCAGTTCCACGGACGGAGTCACCTAGTGCAG” stands 9510 fluorescence intensity (a.u.); under “TCTGCTTCTTCATCCTCGTGCTCTGCTTCTCTCTTCTTCCCGGAGTCACCTAGTGCAG”, 8980 fluorescence intensity (a.u.).
Turning to “GATGTCTCTCTTTTTTTTTTTGGTTTGGGTTGTCACTTTTCGGAGTCACCTAGTGCAG”, the binding signal is 9400 fluorescence intensity (a.u.).
Under “ATCTTAAGCTGTCCTTTTTCATGCCGAGTCAGAGTTTCATCGGAGTCACCTAGTGCAG” stands 9130 fluorescence intensity (a.u.); under “CCGACCCGACCCGACCACCCACCGGCGAGGCCCACTCCGTCGGAGTCACCTAGTGCAG”, 8620 fluorescence intensity (a.u.).
Under “AAGACGAACGGTCAAATATGTGCTAAAAAGTCAACGGTGTCGGAGTCACCTAGTGCAG” stands 9990 fluorescence intensity (a.u.); under “GCGGGCGGCAGCGCGGTGGGGCGGTGGCGGTGGTGGCGGCCGGAGTCACCTAGTGCAG”, 9980 fluorescence intensity (a.u.); under “CGCGCGCGCGCGCGTACGTGGGAACAGAGAGCGGCGCCGACGGAGTCACCTAGTGCAG”, 27900 fluorescence intensity (a.u.).
Take “TTAGGATACATGGGAATTTTAGTGGGGATAGGATGGGGAACGGAGTCACCTAGTGCAG”: the binding signal is 8520 fluorescence intensity (a.u.).
The figure for “AAGGTATGGTTCTTCATTCTTGTCATTTTCTTTTGCAGCACGGAGTCACCTAGTGCAG” is 8220 fluorescence intensity (a.u.).
Under “TCGGTACTCTTGCTGAAGCAATCCTTTCTTCCTTGCCTAACGGAGTCACCTAGTGCAG” stands 9140 fluorescence intensity (a.u.).
With “TTATATGATGTTGTTGACTTTTTGACAAATGTTTAATCATCGGAGTCACCTAGTGCAG”, the binding signal was 8810 fluorescence intensity (a.u.).
Under “GGGTGGGGTGGGCCTGGGCTGATGCATGTTTGGCGCTTAGCGGAGTCACCTAGTGCAG” stands 21200 fluorescence intensity (a.u.); under “TTCGGTTTTTCTCTTCATCATTTCTCTTTATTTCTTTCTCCGGAGTCACCTAGTGCAG”, 9290 fluorescence intensity (a.u.); under “TAACAGTATCATTTGATAGCACAATATAAGGTGTTTTGCTCGGAGTCACCTAGTGCAG”, 28800 fluorescence intensity (a.u.).
Under “AGAACTAGAAGACCACACGCTGTCTCACTTGTTGCAAAATCGGAGTCACCTAGTGCAG” stands 8050 fluorescence intensity (a.u.); under “ACCGTCCTCCTCGTCACCCACCAGCTCGACTTCCTCCGCACGGAGTCACCTAGTGCAG”, 8200 fluorescence intensity (a.u.).
Turning to “CTTCGGTGTACTTTTTTCTTTTCTAGTTCCTGGTTCTAATCGGAGTCACCTAGTGCAG”, the binding signal was 18000 fluorescence intensity (a.u.).
“ATTGTTATGTTCCTTTGTTTTCTTATAAATATAATTTAATCGGAGTCACCTAGTGCAG”: the binding signal was 9560 fluorescence intensity (a.u.).
The figure for “GTCTCAAAAACTCATTCTCCACACGTAATGGATACTTTTGCGGAGTCACCTAGTGCAG” is 8800 fluorescence intensity (a.u.).
The figure for “AACGATTTCTTCAGCATTTTCCATCCCCGCGGCTTCTTCTCGGAGTCACCTAGTGCAG” is 8230 fluorescence intensity (a.u.); for “ACTTTTGGTGGACCTTGGTTGTTTGGTCTGTTTCTCTCAGCGGAGTCACCTAGTGCAG” it is 8680 fluorescence intensity (a.u.).
The figure for “CTGAAAATTTTGTGCGCTCACACCATGTGCTACATTTGTCCGGAGTCACCTAGTGCAG” is 10700 fluorescence intensity (a.u.).
On to “GCAGAGAGAGGGGAGGAGGGTGGGTGGCGGCGGCGGCTAGCGGAGTCACCTAGTGCAG”, for which the binding signal was 14400 fluorescence intensity (a.u.).
The figure for “CACTAATTTTGCCTTTGTGCCTTTTACTATTGCGCATCACCGGAGTCACCTAGTGCAG” is 10200 fluorescence intensity (a.u.); for “ACCCCGTTCAACGCTCGCTTATATATATTCCCCTCTCGCACGGAGTCACCTAGTGCAG” it is 8640 fluorescence intensity (a.u.).
Under “ACCGTCGTCAGCAACGCCGCTACTGCCACTGCAATTGCCGCGGAGTCACCTAGTGCAG” stands 8320 fluorescence intensity (a.u.); under “AAACAATTATCTAAAAACCTCACTATTAATAGAGAGATTCCGGAGTCACCTAGTGCAG”, 38700 fluorescence intensity (a.u.).
The figure for “TCCTCGCCGACGGCGTGCCGGCTCACGTTGCACCTCACCGCGGAGTCACCTAGTGCAG” is 8210 fluorescence intensity (a.u.).
As for “TACCCCTCCGTTTCATATGATAAGTTGTTTGACTTTTTTTCGGAGTCACCTAGTGCAG”, the binding signal is 14300 fluorescence intensity (a.u.).
The figure for “TGTTTGACGCCGTTGACTTTTTTAAACATGTTTGACCATTCGGAGTCACCTAGTGCAG” is 34200 fluorescence intensity (a.u.); for “CACTCTGCCTCACCTCACCTCACCTCACGTCCTCACCTCCCGGAGTCACCTAGTGCAG” it is 10300 fluorescence intensity (a.u.).
Consider “GCCACTCCTGACGTCAGCGTTGACTCGGTCAAACCCATCGCGGAGTCACCTAGTGCAG”, for which the binding signal is 19300 fluorescence intensity (a.u.).
Under “ACGACGAGGAGGCGGTGGTGGTCGTGCGCGGGGAGGAGTCCGGAGTCACCTAGTGCAG” stands 9310 fluorescence intensity (a.u.); under “TCTACCCGCCTTCCTTTTAGTCCCCGCGTCTCCACAAAATCGGAGTCACCTAGTGCAG”, 10100 fluorescence intensity (a.u.); under “GGAGAGGAGTGAGGAGGGATTGTGAGGTGGGGTCGGGGTGCGGAGTCACCTAGTGCAG”, 9030 fluorescence intensity (a.u.).
